These results are taken from PubChem BioAssay (NCATS).

Inconclusive results are not listed. Activity calls are given as the source filed them. Calls come from the whole dose curve; as a rule, active = well fitted cell-killing curve with a large enough effect; inconclusive = small, poorly fitted or top-dose-only effect, or effect the other way; inactive = no such curve, though single readings can be large or run the other way. Starred links: 1 amine or outer side, 2 acyl side, 3 side chain; linkers in the order of their positions; H or OH if unused. Positions of bridges follow the written chain, without caps; N, C: chain ends. Non-standard residues stand in square brackets, D forms with d. Residues, ends and D or L forms follow the SMILES beside them. Chains are numbered I, II in the order given. Actinocin(9to1) = Cc1c2oc3c(C)ccc(C(=O)[*:1])c3nc-2c(C(=O)[*:2])c(N)c1=O; NMeV = CN[CH](C(=O)O)C(C)C; Sar = CNCC(=O)O
Potency is the fitted concentration of half-maximal effect.

The experiment in a line: Quantitative High-Throughput drug screen in 47 multiple myeloma cell lines against the NCATS MIPE library collection: FR4_PLB cell viability assay (AID 1918924; note: nearly all actives have a fitted effect of over 35% in size). Conditions: FR4_PLB myeloma cells viability, CellTiter-Glo ATP, 48 h; series mostly up to 45.8 µM; viability (% of DMSO control): at the top concentration. A digest of the protocol:
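Myeloma cell lines, 500 cells per well, exposed to MIPE 4.0 library compounds for 48 h at 37C, 5% CO2. Viability from ATP by CellTiter-Glo luminescence; normalised to DMSO (100%) and media-only (0%) wells.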
On to `N#Cc1cc(NC(=O)Nc2nnc(-c3ccncc3)s2)ccc1-c1cn[nH]c1`, for which the “viability (% of DMSO control)” value is 96% (inactive).

For `Cc1cnc(NC(=O)Nc2cc(Br)c(C)cc2OC[C@@H]2CNCCO2)cn1`, the Potency is 590 nM (active).

For `CC(=O)O[C@H]1C[C@@H]2CC[C@H]3[C@H]4C[C@H]([N+]5(C)CCCCC5)[C@@H](OC(C)=O)[C@@]4(C)CC[C@@H]3[C@@]2(C)C[C@H]1[N+]1(C)CCCCC1`, the “viability (% of DMSO control)” value is 128% (inactive).

`CC(C)(C)[C@H](NC(=O)c1ccc(N)c(Cl)c1)C(=O)N1CCC[C@@H]1C(=O)N[C@H](C#N)CC(=O)O`: the viability (% of DMSO control) was 107% [at 3.51 µM] (inactive).

`CCc1c(O)cc(O)c(C(=O)c2ccc(OCCN3CCOCC3)c(OC)c2)c1CC(=O)N(CCOC)CCOC`: the Potency is 1180 nM (active).

Regarding `O=C1NC(=O)[C@@H](c2cn3c4c(cccc24)CCC3)[C@H]1c1c[nH]c2ccccc12`, the Potency is 74.3 nM (active).

As for `O=C(O)CCCCC(CCSCc1ccccc1)SCc1ccccc1` (stereo unspecified), the “viability (% of DMSO control)” value is 109% (inactive).

As for `Nc1ccn(C[C@@H](CO)OCP(=O)(O)O)c(=O)n1`, the “viability (% of DMSO control)” value was 142% [at 23.2 µM] (inactive).

For the compound `O=C(O)[C@H](CC(=O)N1C[C@@H]2CCCC[C@H]2C1)Cc1ccccc1`, the “viability (% of DMSO control)” value was 130% (inactive).

With `OCC(O)C(O)C(O)CO` (stereo unspecified), the “viability (% of DMSO control)” value is 108% (inactive).

`Cc1c2oc3c(C)ccc(C(=O)NC4C(=O)NC(C(C)C)C(=O)N5CCCC5C(=O)N(C)CC(=O)N(C)C(C(C)C)C(=O)OC4C)c3nc-2c(C(=O)NC2C(=O)NC(C(C)C)C(=O)N3CCCC3C(=O)N(C)CC(=O)N(C)C(C(C)C)C(=O)OC2C)c(N)c1=O` (stereo unspecified) (I: TVP[Sar][NMeV] / II: TVP[Sar][NMeV]; ester I:1-I:C, II:1-II:C; linker I:N-II:N via Actinocin(9to1); configuration not given here): the “viability (% of DMSO control)” value is -7.34% (inactive).

`COC1=C2C[C@@H](C)C[C@H](OC)[C@@H](O)[C@@H](C)C=C(C)[C@H](OC(N)=O)[C@@H](OC)C=CC=C(C)C(=O)NC(=CC1=O)C2=O`: the Potency was 332 nM (active).

For `CC(=O)N1CCN(c2ccc(OCc3nn(C)c(C)c3-c3cccc4c(CCCOc5cccc6ccccc56)c(C(=O)O)n(Cc5cccnc5)c34)cc2)CC1`, the Potency was 10500 nM (active).

For `O=C1NC(O)CCN1[C@@H]1O[C@H](CO)[C@H](O)[C@H]1O` (stereo partly specified), the “viability (% of DMSO control)” value was 124% (inactive).

Regarding `CCNC(=O)Nc1ccc(-c2nc3c(c(N4CCOC[C@H]4C)n2)CCN(C2COC2)C3)cc1`, the Potency was 935 nM (active).

As for `O=C1c2cccc(O)c2C(=O)c2c(O)cc(CO)cc21`, the “viability (% of DMSO control)” value was 86.4% (inactive).

For `O=C1NC(=O)C(=Cc2ccc3nccc(-c4ccncc4)c3c2)S1`, the Potency is 332 nM (active).

In the case of `CN(C)c1ccc2cc(C(=O)N[C@@H](CCCN=C(N)CCl)C(=O)NCc3ccccc3)ccc2c1`, the Potency is 11800 nM (active).

As to `Cn1cc(C2=C(c3c4n(c5ccccc35)CCC(CN)C4)C(=O)NC2=O)c2ccccc21` (stereo unspecified), the Potency is 18700 nM (active).

For `Cn1cc(C[C@@H](N)C(=O)O)c2ccccc21`, the “viability (% of DMSO control)” value is 133% [at 23.2 µM] (inactive).

On to `OCc1ccccc1O[C@@H]1O[C@H](CO)[C@H](O)[C@H](O)[C@H]1O`, for which the “viability (% of DMSO control)” value was 125% (inactive).

Regarding `N#CC(=C(N)Sc1ccc(N)cc1)c1ccccc1C(F)(F)F`, the “viability (% of DMSO control)” value was 90.5% (inactive).

For `CS[C@H]1SC[C@@H]2C(=O)N(C)[C@H](C(C)C)C(=O)OC[C@H](NC(=O)c3cnc4ccccc4n3)C(=O)N[C@H](C)C(=O)N(C)[C@@H]1C(=O)N(C)[C@H](C(C)C)C(=O)OC[C@H](NC(=O)c1cnc3ccccc3n1)C(=O)N[C@H](C)C(=O)N2C`, the Potency is 4.2 nM (active).

Take `c1cc(CN2CCCNCCNCCCNCC2)ccc1CN1CCCNCCNCCCNCC1`: the “viability (% of DMSO control)” value was 124% (inactive).

Regarding `CCN(C(=O)c1c(O)c2c(Cl)cccc2n(C)c1=O)c1ccccc1`, the “viability (% of DMSO control)” value is 107% (inactive).

As for `CCCNC(=O)[C@H]1O[C@H]1C(=O)N[C@H](C(=O)N1CCC[C@@H]1C(=O)OC)C(C)CC` (stereo partly specified), the Potency is 8330 nM (active).

With `O=[N+]([O-])c1cn2c(n1)OC[C@@H](OCc1ccc(OC(F)(F)F)cc1)C2`, the “viability (% of DMSO control)” value is 127% (inactive).

For the compound `O=C(C=CC#Cc1cccc(NS(=O)(=O)c2ccccc2)c1)NO`, the Potency was 1180 nM (active).

`NS(=O)(=O)OC[C@@H]1C[C@@H](n2ccc3c(N[C@H]4CCc5ccccc54)ncnc32)C[C@H]1O`: the Potency is 9350 nM (active).

As for `CCOC(=O)C=C[C@H](C[C@@H]1CCNC1=O)NC(=O)[C@@H](CC(=O)[C@@H](NC(=O)c1cc(C)on1)C(C)C)Cc1ccc(F)cc1`, the “viability (% of DMSO control)” value was 124% (inactive).

With `CO[C@@H]1[C@@H](O)[C@H](O)[C@@H](n2c3c(Cl)cccc3c3c4c(c5c6cccc(Cl)c6[nH]c5c32)C(=O)NC4=O)O[C@@H]1CO`, the Potency was 3320 nM (active).
